Activity calls are given as the source filed them.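 The calls were made as follows, unless noted: active = fluorescence slope higher than the sample average by over 3 SD (cut at about -0.22 in these data, passing the limit was not always enough); inactive = the rest.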

The nature of assay [1]: inhibitors of TNFa-induced NFkB p65 translocation, primary screen, imaging, HUVEC, MLSMR starter and 10KST1 sets (AID 438;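 active = inhibition above 20% together with a positive visual image hit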;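 also: compound added about 3h40 before a 20 min TNFalpha stimulation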;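 as to inhibition: signal is the nuclear over cytoplasmic p65 intensity ratio per well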). Particulars: HUVEC TNFa-induced p65 nuclear translocation; cell count: measured here: nuclei count (cytotoxicity indicator), at 2.08 µM; inhibition: at 2 µM, stronger effect = higher value, 0% TNFa-plus-vehicle, 100% no-TNFa wells.
A short description of assay [2]: reduction of polyQ htt aggregates in cells – imaging, exon1htt(103Q)mCFP cells, high-content imaging, primary screen (AID 483;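 active = visual image review flags a hit and inhibition of aggregation exceeds 20%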;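 also: compound exposure lasted 3 days before fixation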;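 as to nuclei count: percent of the per-plate median nuclei count of sample wells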). Particulars: exon1htt(103Q)mCFP cell line, aggregate imaging, at 2 µM; inhibition of aggregation: stronger effect = higher value; nuclei count: measured here: cell count, toxicity.
The nature of assay [3]: endothelial E-selectin expression blockers – imaging, HUVEC, immunofluorescence, MLSMR starter and 10KST1 sets, primary screen (AID 487;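 active = visually confirmed hit in the image check and inhibition above 20%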;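 as to inhibition: signal is fraction of cell area covered by stained E-selectin grains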;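 as to nuclei count: 100% = median nuclei count of all wells on the same plate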). Particulars: HUVEC TNFalpha-induced E-selectin immunofluorescence imaging, at 2 µM; inhibition: stronger effect = higher value; nuclei count: measured here: cell number, toxicity.
Assay [4] deals with Voltage-gated potassium channel subunit beta-2 (Rattus norvegicus) (UniProt P62483). The experiment in a line: inhibitors of rat Kvbeta2 reductase activity – biochemical, NADPH fluorescence, primary screen (AID 622).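 Also: slope of raw intensity against log time taken from 70 to 1610 s.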 Particulars: recombinant KvBeta, 4-cyanobenzaldehyde reduction, at 10 µM, stronger effect = higher value.
Assay [5] shares this target. The experiment in a line: enhancers of rat Kvbeta2 NADPH turnover – biochemical, NADPH fluorescence, primary screen (AID 623;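 active = NADPH fluorescence slope more negative than the mean of all samples by about 3 SD, 99.7% confidence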;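 also: fluorescence intensity change per second fitted from 20 to 320 s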). Particulars: Recombinant KvBeta, NADPH fluorescence decrease slope, 10 min; at 10 µM; stronger effect = lower value.
Assay [6] has as its target Alpha-2C adrenergic receptor (Homo sapiens) (UniProt P18825). The experiment in a line: compounds altering alpha2C-coupled GIRK flux – cell-based, HEK293 alpha2C/GIRK1/2, thallium flux, primary screen (AID 624;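 active = fluorescence slope after compound addition differing from the mean of all screened samples at 99.7% confidence, in either direction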;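 also: slope of fluorescence ratio to pre-addition baseline per second over 15 to 24 s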). Particulars: thallium flux BTC fluorescence, at 10 µM, actives lie on both sides.
Assay [7] can be described thus: blockers of RIG-like receptor reporter activation – cell-based, Sendai virus stimulus, luciferase, 10K MLSCN set, TLR/RLR signaling modifier project, primary screen (AID 602276;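 active = inhibition at or above 50% at 10 µM; inactive = inhibition below 50%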;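 also: firefly luciferase from ISG56 promoter only with Renilla not read in this screen; 0% = Sendai virus plus DMSO and 100% = medium plus DMSO without virus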). Particulars: HEK293 RL24 IRF3 luciferase reporter, at 10 µM, stronger effect = higher value. On the technique in general: In a reporter assay the amount or activity of a reporter protein is the signal.

The nature of assay [8]: TLR3 IRF3 reporter activation blockers – cell-based, poly I:C stimulus, luciferase, 10K MLSCN set, primary screen (AID 602277;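 active = inhibition of the reporter signal at or above 50%; inactive = inhibition below 50%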). Particulars: HEK293-TLR3 RL24 IRF3 luciferase reporter, at 10 µM, stronger effect = higher value.

Alpha-2C adrenergic receptor (Homo sapiens), sequence (P18825 whole entry, looked up): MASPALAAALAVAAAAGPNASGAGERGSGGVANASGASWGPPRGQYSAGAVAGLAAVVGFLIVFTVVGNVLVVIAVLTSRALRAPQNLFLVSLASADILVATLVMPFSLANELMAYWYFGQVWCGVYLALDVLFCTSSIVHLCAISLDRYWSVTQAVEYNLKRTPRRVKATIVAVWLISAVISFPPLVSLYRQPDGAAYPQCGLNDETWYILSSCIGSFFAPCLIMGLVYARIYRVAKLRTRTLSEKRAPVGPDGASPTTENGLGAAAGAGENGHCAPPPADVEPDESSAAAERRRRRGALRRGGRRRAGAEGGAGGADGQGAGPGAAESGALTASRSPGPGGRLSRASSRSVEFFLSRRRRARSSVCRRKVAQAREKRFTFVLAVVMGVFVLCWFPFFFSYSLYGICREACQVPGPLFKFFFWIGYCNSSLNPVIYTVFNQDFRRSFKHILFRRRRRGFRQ
Voltage-gated potassium channel subunit beta-2 (Rattus norvegicus), sequence (P62483 whole entry, looked up): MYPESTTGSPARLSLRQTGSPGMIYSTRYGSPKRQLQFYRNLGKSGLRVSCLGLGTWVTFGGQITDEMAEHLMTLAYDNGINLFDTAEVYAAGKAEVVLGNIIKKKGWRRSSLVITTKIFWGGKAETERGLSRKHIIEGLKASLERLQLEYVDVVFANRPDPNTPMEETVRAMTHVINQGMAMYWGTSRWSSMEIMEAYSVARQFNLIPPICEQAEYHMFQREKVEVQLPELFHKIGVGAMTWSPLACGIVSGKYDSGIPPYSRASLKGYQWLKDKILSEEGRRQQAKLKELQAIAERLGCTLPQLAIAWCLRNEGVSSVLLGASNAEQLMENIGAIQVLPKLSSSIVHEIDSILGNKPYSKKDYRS

On to `CCC(=O)Nc1c2c(nn1-c1ccccc1C)CSC2`, for which, in assay [1], the cell count is 592. Further, the inhibition in assay [1] was 8.9% (inactive); in assay [3], 31.2% (inactive); in assay [7], 14.2% (inactive); in assay [8], 21.4% (inactive). In addition, the inhibition of aggregation in assay [2] is -2.1% (inactive). Moreover, the values for the nuclei count in assay [2] and in assay [3] were 114% and 99.7%, respectively. In addition, the fluorescence slope in assay [4] was -0.614 (inactive). Moreover, the NADPH fluorescence slope in assay [5] was -1.7e-05 (inactive). For the same compound, the slope in assay [6] was 0.00682 (inactive).

As for `Cc1ccc(S(=O)(=O)NC(=O)c2cc(C)n(CCCn3ccnc3)c2C)cc1`, in assay [1], the cell count was found to be 218. The inhibition in assay [1] was -2.9% (inactive); in assay [3] it was -86.6% (inactive); in assay [7] it was 11.6% (inactive); in assay [8] it was 13.5% (inactive). In addition, the inhibition of aggregation in assay [2] is 9.2% (inactive). For the same compound, the results for the nuclei count in assay [2] and in assay [3] were 92.3% and 108%, respectively. Besides, the fluorescence slope in assay [4] is -0.596 (inactive). Moreover, the NADPH fluorescence slope in assay [5] was -2.4e-05 (inactive). Also, in assay [6], the slope was 0.00417 (inactive).

In the case of `COc1ccc(OC)c(C2C(C(=O)Nc3cccnc3)=C(C)NC3=C2C(=O)CCC3)c1` (centres undefined), the cell count in assay [1] was determined as 353. In addition, the inhibition in assay [1] is -7% (inactive); in assay [3] it was -64% (inactive); in assay [7], 3.04% (inactive); in assay [8], 25% (inactive). Moreover, in assay [2], the inhibition of aggregation is 2.3% (inactive). Further, the nuclei count in assay [2] was 103%; in assay [3], 131%. The fluorescence slope in assay [4] was -0.379 (inactive). Further, in assay [5], the NADPH fluorescence slope was 2.2e-05 (inactive). For the same compound, the slope in assay [6] was 0.00554 (inactive).

As to `COc1ccccc1NC(=O)N1CCN(c2ccccc2F)CC1`, in assay [1], the cell count turned out to be 209. Besides, the inhibition in assay [1] was 2.5% (inactive); in assay [3], -100% (inactive); in assay [7] it was 11.9% (inactive); in assay [8], -4.11% (inactive). Moreover, the inhibition of aggregation in assay [2] was -10.6% (inactive). The nuclei count was 99.1% in assay [2] and 102% in assay [3]. The fluorescence slope in assay [4] was -0.388 (inactive). For the same compound, in assay [5], the NADPH fluorescence slope is -3.6e-05 (inactive). The slope in assay [6] is 0.00564 (inactive).

With `Cc1nnc(SCC(=O)N2c3ccccc3CC2C)s1` (centres undefined), in assay [1], the cell count was 528. In addition, the inhibition is -31.1% (inactive) in assay [1], -46.9% (inactive) in assay [3], 4.91% (inactive) in assay [7] and -5.96% (inactive) in assay [8]. Moreover, the inhibition of aggregation in assay [2] was 5.8% (inactive). Further, the nuclei count in assay [2] was determined as 55.7%; in assay [3], 136%. Moreover, in assay [4], the fluorescence slope is -0.521 (inactive). For the same compound, in assay [5], the NADPH fluorescence slope is -5.2e-05 (inactive). Besides, the slope in assay [6] is 0.00417 (inactive).

In the case of `CC(NC(=O)Cc1cccs1)c1ccc2c(c1)OCO2` (centres undefined), the cell count in assay [1] was 333. For the same compound, the inhibition is 5.1% (inactive) in assay [1], -9.2% (inactive) in assay [3], 14.9% (inactive) in assay [7] and 4.01% (inactive) in assay [8]. Besides, the inhibition of aggregation in assay [2] is -3.8% (inactive). Also, the nuclei count is 104% in assay [2] and 109% in assay [3]. In addition, the fluorescence slope in assay [4] was -0.609 (inactive). In addition, in assay [5], the NADPH fluorescence slope is -2.4e-05 (inactive). Also, the slope in assay [6] was 0.00364 (inactive).

For the compound `COc1nc(C)ccc1-c1noc(-c2ccncc2)n1`, the cell count in assay [1] is 255. For the same compound, the inhibition in assay [1] is 7% (inactive); in assay [3], -40% (inactive); in assay [7] it was -26% (inactive); in assay [8], -82.9% (inactive). In addition, the inhibition of aggregation in assay [2] was -7.3% (inactive). Moreover, the nuclei count in assay [2] was 36.4%; in assay [3], 130%. In addition, the fluorescence slope in assay [4] is -0.468 (inactive). Further, the NADPH fluorescence slope in assay [5] is -1.8e-06 (inactive). In addition, the slope in assay [6] is 0.00545 (inactive).

`COc1cc(C2NC(=O)NC(C)=C2C(=O)OCC2CCCO2)ccc1O` (centres undefined): the cell count in assay [1] was 401. Moreover, the inhibition in assay [1] was 1.8% (inactive); in assay [3], -105% (inactive); in assay [7], 1.44% (inactive); in assay [8], 24.7% (inactive). Further, in assay [2], the inhibition of aggregation is -5.3% (inactive). Also, the nuclei count in assay [2] was 112%; in assay [3], 114%. In assay [4], the fluorescence slope was -0.489 (inactive). The NADPH fluorescence slope in assay [5] is -3.4e-05 (inactive). In assay [6], the slope is 0.00604 (inactive).

`COc1ccccc1N(CC(=O)Nc1cccnc1)S(C)(=O)=O`: the cell count in assay [1] came to 623. Moreover, the inhibition in assay [1] is 9.2% (inactive); in assay [3], 58.2% (inactive); in assay [7] it was 7.85% (inactive); in assay [8], 17.6% (inactive). In assay [2], the inhibition of aggregation is 20.5% (inactive). Moreover, the nuclei count in assay [2] is 92.6%; in assay [3] it was 34.6%. Moreover, the fluorescence slope in assay [4] was -0.408 (inactive). Besides, in assay [5], the NADPH fluorescence slope was -6.4e-05 (inactive). Further, the slope in assay [6] was 0.00671 (inactive).

For the compound `CCCNC(=O)NC1C(NC(=O)NCCC)N(C)C(=O)N1C` (centres undefined), in assay [1], the cell count worked out at 551. Also, the inhibition was -0.3% (inactive) in assay [1], -60.1% (inactive) in assay [3], -0.304% (inactive) in assay [7] and 16.2% (inactive) in assay [8]. Further, in assay [2], the inhibition of aggregation is -4.3% (inactive). The results for the nuclei count in assay [2] and in assay [3] were 98.1% and 116%, respectively. For the same compound, the fluorescence slope in assay [4] is -0.461 (inactive). Also, in assay [5], the NADPH fluorescence slope was 2.5e-05 (inactive). For the same compound, the slope in assay [6] is 0.00546 (inactive).

For `Cc1ccc(C(=O)CSc2n[nH]c(-c3ccco3)n2)cc1C`, the cell count in assay [1] came to 397. Besides, the inhibition is 0.7% (inactive) in assay [1], 11.3% (inactive) in assay [3], 0.966% (inactive) in assay [7] and 10.8% (inactive) in assay [8]. Moreover, the inhibition of aggregation in assay [2] was -8.3% (inactive). Also, the values for the nuclei count in assay [2] and in assay [3] were 113% and 106%, respectively. Besides, the fluorescence slope in assay [4] was -0.479 (inactive). Also, the NADPH fluorescence slope in assay [5] is 1.8e-05 (inactive). Moreover, the slope in assay [6] is 0.00302 (inactive).

In the case of `Cc1nc2scc(-c3ccco3)c2c(=O)n1/N=C/N(C)C`, the cell count in assay [1] was found to be 453. Moreover, the inhibition in assay [1] was -4.8% (inactive); in assay [3], -35.6% (inactive); in assay [7], -2.39% (inactive); in assay [8] it was 3.07% (inactive). In assay [2], the inhibition of aggregation was -22.8% (inactive). Further, the figures for the nuclei count in assay [2] and in assay [3] were 86.6% and 116%, respectively. Moreover, the fluorescence slope in assay [4] was -0.342 (inactive). Moreover, the NADPH fluorescence slope in assay [5] is -6.4e-05 (inactive). For the same compound, in assay [6], the slope is 0.00533 (inactive).

With `O=S1(=O)CCC(NS(=O)(=O)/C=C/c2ccccc2)C1` (centres undefined), the cell count in assay [1] came out at 566. Further, the inhibition in assay [1] is -1.6% (inactive); in assay [3], -1.4% (inactive); in assay [7], 4.67% (inactive); in assay [8] it was 14.6% (inactive). Besides, in assay [2], the inhibition of aggregation was 2% (inactive). Also, the nuclei count in assay [2] stood at 119%; in assay [3], 96.4%. The fluorescence slope in assay [4] was -0.386 (inactive). Also, the NADPH fluorescence slope in assay [5] is -0.000106 (inactive). Besides, the slope in assay [6] was 0.00742 (inactive).

For `CCOC(=O)c1c(NC(=O)c2nn(CC)cc2Br)c(C#N)cn1-c1ccccc1`, the cell count in assay [1] came out at 467. Further, the inhibition in assay [1] is 0.6% (inactive); in assay [3], -36.5% (inactive); in assay [7], 0.0192% (inactive); in assay [8] it was -9.02% (inactive). Further, the inhibition of aggregation in assay [2] was -9.2% (inactive). The figures for the nuclei count in assay [2] and in assay [3] were 51.8% and 93.5%, respectively. Besides, the fluorescence slope in assay [4] was -0.407 (inactive). In addition, the NADPH fluorescence slope in assay [5] is -2.9e-05 (inactive). Further, the slope in assay [6] was 0.00368 (inactive).

One may read the inhibition as the relative decrease from the control value, in per cent.

(Values after PubChem BioAssay.)
